From PubChem BioAssay (Tox21)
Several values for one entry are separate records, joined by “and”; a condition that tells them apart may be missing. Identical values can stand only once. Records with an inconclusive call do not appear. More than one record can exist for a structure, and the calls need not agree. Activity calls are given as the source filed them. Unless noted, the call rests on the fitted dose curve.

Experiments:
[1] = qHTS assay to identify small molecule antagonists of the constitutive androstane receptor (CAR) signaling pathway - cell viability counter screen (AID 1224837; active means well fitted curve in the direction sought with a large enough effect in the repeat runs; an effect the other way counts as inactive or inconclusive; further: series mostly up to about 92 µM; nearly all actives have a fitted effect of over 45% in size)
Procedure, shortened: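 Multiplexed cytotoxicity read-out for the CAR antagonist screen: double-stable HepG2-CYP2B6-hCAR cells co-treated with 50 nM CITCO (final) and compound over 15 concentrations, incubated 23 hr, then assessed by CellTiter-Fluor fluorescence.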

[2] = target: Thyrotropin receptor (Homo sapiens) (UniProt P16473); test: qHTS assay to identify small molecule agonists of the thyroid stimulating hormone receptor (TSHR) signaling pathway (AID 1224843); further: nearly all actives have a fitted effect of over 45% in size; further: potency means the concentration at half of the fitted maximal effect
Chain of Thyrotropin receptor (Homo sapiens) (P16473 whole entry, looked up): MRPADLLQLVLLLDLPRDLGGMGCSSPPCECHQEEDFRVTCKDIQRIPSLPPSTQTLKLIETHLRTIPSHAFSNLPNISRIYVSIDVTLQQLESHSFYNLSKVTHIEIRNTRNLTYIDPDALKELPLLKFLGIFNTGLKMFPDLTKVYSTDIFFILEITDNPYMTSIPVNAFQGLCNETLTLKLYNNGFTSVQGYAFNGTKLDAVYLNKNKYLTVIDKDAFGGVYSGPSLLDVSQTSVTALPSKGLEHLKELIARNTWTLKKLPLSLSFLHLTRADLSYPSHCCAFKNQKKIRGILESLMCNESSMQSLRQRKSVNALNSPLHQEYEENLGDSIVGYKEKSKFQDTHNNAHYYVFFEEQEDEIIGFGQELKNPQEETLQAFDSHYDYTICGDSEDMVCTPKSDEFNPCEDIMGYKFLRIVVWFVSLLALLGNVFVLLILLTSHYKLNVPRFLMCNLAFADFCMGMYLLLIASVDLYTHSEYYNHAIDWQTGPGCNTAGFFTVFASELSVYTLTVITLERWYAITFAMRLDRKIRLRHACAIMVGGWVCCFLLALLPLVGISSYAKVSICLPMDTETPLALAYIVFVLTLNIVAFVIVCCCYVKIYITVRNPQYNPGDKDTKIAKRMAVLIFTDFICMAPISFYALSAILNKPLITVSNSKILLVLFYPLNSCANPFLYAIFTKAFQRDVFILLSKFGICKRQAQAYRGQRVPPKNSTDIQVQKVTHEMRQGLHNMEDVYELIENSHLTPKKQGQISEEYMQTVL
Procedure, shortened: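 HEK293 cells stably bearing the thyrotropin receptor were plated at 800 cells/well and challenged with compound (30 min, RT). Accumulated cAMP was quantified via cAMP-d2 competing for cryptate-tagged antibody.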

[3] = qHTS assay to identify small molecule agonists of the hypoxia (HIF-1) signaling pathway - cell viability counter screen (AID 1224844); further: nearly all actives have a fitted effect of over 50% in size; further: potency means the concentration at half of the fitted maximal effect
Procedure, shortened: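 Tox21 10K compounds were added to HRE-bla ME-180 cells (0.5% dialyzed FBS) and incubated 17 hrs at 37C; ATP-based CellTiter-Glo luminescence then reported cell viability in the same wells.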

[4] = qHTS assay to identify small molecule agonists of H2AX (AID 1224845; active means well fitted activation curve with a large enough effect in the signal ratio in the repeat runs, not every such curve was filed as active; the % refers to the signal ratio; further: potency means the concentration at half of the fitted maximal effect)
Procedure, shortened: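 Phospho-H2AX Ser139 measured by HTRF (ex 320 nm; em 665 and 620 nm) after 24 hr antibody incubation. Compounds, 15 concentrations, 0.76% DMSO, were applied to CHO-K1 cells for 3hr at 37C before lysis.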

[5] = qHTS assay to identify small molecule agonists of the hypoxia (HIF-1) signaling pathway (AID 1224846; active means well fitted activation curve with a large enough effect in the signal ratio in the repeat runs, not every such curve was filed as active; the % refers to the signal ratio)
Procedure, shortened: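 Steps: seed ME-180 HRE-bla cells (2,000/well, 0.5% dialyzed FBS); incubate 5 hrs at 37C; pin-transfer compounds or DMSO; incubate 17 hrs; add LiveBLAzer B/G substrate CCF4-AM; measure reporter activation by FRET.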

[6] = qHTS assay to identify small molecule antagonists of the estrogen related receptor signaling pathway with the pleiotropic PPARgamma coactivator (PGC) from Tox21 10K library - cell viability counter screen (AID 1224840; active means well fitted cell-killing curve with a large enough effect in the repeat runs, not every such curve was filed as active; further: nearly all actives have a fitted effect of over 40% in size; further: potency means the concentration at half of the fitted maximal effect)
Procedure, shortened: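 Step one, plate 2,000 PGC/ERR cells per well; step two, incubate 6 h at 37 C/5% CO2; step three, pin-transfer compounds; step four, incubate 17.5 h; step five, add CellTiter-Fluor and read fluorescence after 30 min.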

[7] = qHTS assay to identify small molecule antagonists of the estrogen related receptor signaling pathway with the pleiotropic PPARgamma coactivator (PGC) from Tox21 10K library (AID 1224841; call rule not given here; further: actives are mostly falling curves and most rising ones were filed inactive; nearly all actives have a fitted effect of over 50% in size; further: potency means the concentration at half of the fitted maximal effect)
Procedure, shortened: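 Antagonism in this quantitative HTS is taken from loss of luciferase signal in PGC/ERR cells. Cells (2,000/well) are treated with compounds in DMSO after a 6 h settling period and read by One-Glo luminescence after 18 h.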

[8] = qHTS assay to identify small molecule agonists of the estrogen related receptor signaling pathway with the pleiotropic PPARgamma coactivator (PGC) from Tox21 10K library (AID 1224842; active means well fitted curve in the direction sought with a large enough effect in the repeat runs; an effect the other way counts as inactive or inconclusive; further: nearly all actives have a fitted effect of over 15% in size)
Procedure, shortened: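 Luminescence from One-Glo (30 min, room temperature) measured after PGC/ERR cells had 18 h at 37 C with pinned compound (23 nL in DMSO). Cells had been seeded at 2,000 per well and pre-incubated 6 h.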

[9] = target: Nuclear receptor subfamily 1 group I member 3 (Homo sapiens) (UniProt Q14994); test: qHTS assay to identify small molecule antagonists of the constitutive androstane receptor (CAR) signaling pathway (AID 1224838; active means well fitted curve in the direction sought with a large enough effect in the repeat runs; an effect the other way counts as inactive or inconclusive; further: nearly all actives have a fitted effect of over 40% in size)
Chain of Nuclear receptor subfamily 1 group I member 3 (Homo sapiens) (Q14994 whole entry, looked up): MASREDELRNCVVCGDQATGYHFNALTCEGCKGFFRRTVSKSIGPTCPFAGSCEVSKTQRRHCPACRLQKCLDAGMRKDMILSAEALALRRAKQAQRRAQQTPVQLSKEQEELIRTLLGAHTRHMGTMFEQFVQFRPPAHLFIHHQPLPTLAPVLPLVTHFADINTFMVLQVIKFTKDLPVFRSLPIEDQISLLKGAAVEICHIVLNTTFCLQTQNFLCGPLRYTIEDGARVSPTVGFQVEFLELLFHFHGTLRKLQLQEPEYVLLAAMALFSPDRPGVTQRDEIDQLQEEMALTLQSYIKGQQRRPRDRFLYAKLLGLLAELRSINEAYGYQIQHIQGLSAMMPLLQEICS
Procedure, shortened: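 Compounds were titrated across 15 concentrations onto HepG2 cells double-stably expressing hCAR and a CYP2B6-2.2kb reporter, together with 50 nM CITCO (final). After 24 h at 37 C, luciferase activity was measured by luminescence.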

[10] = target: Nuclear receptor subfamily 1 group I member 3 (Homo sapiens) (UniProt Q14994); test: qHTS assay to identify small molecule agonists of the constitutive androstane receptor (CAR) signaling pathway (AID 1224839; active means well fitted curve in the direction sought with a large enough effect in the repeat runs; an effect the other way counts as inactive or inconclusive;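 further: HepG2 cells stably carrying human CAR and a CYP2B6 luciferase reporter; series mostly up to about 92 µM; nearly all actives have a fitted effect of over 15% in size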)
Procedure, shortened: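 Luminescence read-out (ONE-Glo, 30 min, room temperature) from double-stable HepG2-CYP2B6-hCAR cells exposed 24 h to 15-point compound series in presence of 0.75 uM PK11195 final.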
On the % scale 0 is the no-effect control and ±100 the full control effect.

OCCOCCN1CCN(C2=Nc3ccccc3Sc3ccccc32)CC1
inactive: Potency [1] | Potency [2] | Potency [3] | Potency [4] | outcome [5]

Cc1ccc(S(N)(=O)=O)cc1
inactive: Potency [1] | Potency [6] | Potency [2] | Potency [3] | Potency [4] | outcome [5]

C=CCOC(=O)c1ccccc1C(=O)OCC=C
inactive: Potency [1] | Potency [2] | Potency [3] | Potency [4] | outcome [5]

CCCCCCCCCC
inactive: Potency [1] | Potency [6] | Potency [2] | Potency [3] | Potency [4] | outcome [5]

COc1ccc(Nc2ccccc2)c(C)c1
inactive: Potency [1] | Potency [7] | outcome [8] | Potency [2] | Potency [3] | Potency [4] | outcome [5]

CC(C)(C)[C@@H](O)[C@@H](Cc1ccc(Cl)cc1)n1cncn1
inactive: Potency [1] | Potency [2] | Potency [3] | Potency [4] | outcome [5]

c1c[nH]cn1
inactive: Potency [1] | Potency [6] | Potency [3] | Potency [4] | outcome [5]

O=C(O)c1cc(O)c(O)c(O)c1
inactive: Potency [1] | Potency [9] | Potency [2] | Potency [3] | outcome [5]

CCCCC(CC)COC(=O)C(C#N)=C(c1ccccc1)c1ccccc1 (stereo unspecified)
inactive: Potency [1] | Potency [6] | Potency [7] | outcome [8] | Potency [2] | Potency [3] | Potency [4] | outcome [5]

CCCCCCCCCCCCS
inactive: Potency [1] | Potency [9] | Potency [2] | Potency [3] | Potency [4] | outcome [5]

CC(O)COCC(C)O (stereo unspecified)
inactive: Potency [1] | Potency [2] | Potency [3] | Potency [4] | outcome [5]

O=C(O)[C@H](O)[C@@H](O)[C@H](O)[C@H](O)CO
inactive: Potency [1] | Potency [6] | Potency [3] | Potency [4] | outcome [5]

CC(c1cc2ccccc2s1)N(O)C(N)=O (stereo unspecified)
inactive: Potency [1] | Potency [3] | Potency [4] | outcome [5]

C=C(C)C(=O)O[C@H]1C[C@@H]2CC[C@@]1(C)C2(C)C
13.6 µM (active) and inactive: Potency [6]
1.94 µM (active) and inactive: Potency [3]
60.8 µM (active) and inactive: Potency [7]
inactive: outcome [8] | Potency [2] | outcome [5]
2.24 µM (active) and inactive: Potency [4]

COc1cc(Cc2cnc(N)nc2N)cc(OC)c1OC
inactive: Potency [1] | Potency [2] | Potency [3] | Potency [4]

c1ccc2scnc2c1
inactive: Potency [1] | Potency [6] | Potency [2] | Potency [3] | Potency [4] | outcome [5]

CC(=O)CC(=O)Nc1ccccc1
19.3 µM (active) and inactive: Potency [2]
inactive: Potency [1] | Potency [3] | Potency [4] | outcome [5]

OCc1cccnc1
inactive: Potency [1] | Potency [3] | Potency [4]

CCCCC(CC)COC(=O)CS (stereo unspecified)
inactive: Potency [1] | Potency [6] | Potency [7] | outcome [8] | Potency [2] | Potency [3] | Potency [4] | outcome [5]

CCN(CC)CCCC(C)Nc1ccnc2cc(Cl)ccc12 (stereo unspecified)
inactive: viability change, negative = cytotoxic [6] -1.36% [at 8.39 µM] and -20.9% [at 19 µM] | activity change, negative = cytotoxicity [3] -3.66% [at 15.8 µM] | activation (H2AX phosphorylation) [4] 3.5% [at 14 µM] and -4.76% [at 31.6 µM]

O=S(=O)(O)c1ccc2ccccc2c1
inactive: Potency [1] | Potency [6] | Potency [2] | Potency [3] | Potency [4] | outcome [5]

Cc1cnc(C(=O)NCCc2ccc(S(=O)(=O)NC(=O)NC3CCCCC3)cc2)cn1
inactive: Potency [1] | Potency [6] | Potency [2] | Potency [3]

CCc1cccc(C)c1N
inactive: Potency [1] | Potency [6] | Potency [7] | outcome [8] | Potency [2] | Potency [3] | Potency [4] | outcome [5]

CC(C)CC(=O)CC(C)C
inactive: Potency [1] | Potency [6] | Potency [7] | outcome [8] | Potency [3] | Potency [4] | outcome [5]

FC(F)(F)c1ccc(Cl)c(Cl)c1
inactive: Potency [1] | Potency [6] | Potency [2] | Potency [3] | Potency [4] | outcome [5]

CC1=CCC2CC1C2(C)C (stereo unspecified)
inactive: Potency [1] | Potency [6] | Potency [2] | Potency [3] | Potency [4] | outcome [5]

C[Si](O[Si](C)(C)C)O[Si](C)(C)C
inactive: Potency [1] | Potency [9] | Potency [2] | Potency [3] | Potency [4] | outcome [5]

CCCCCCCCCCCCCCO
inactive: Potency [1] | Potency [6] | Potency [2] | Potency [3] | Potency [4] | outcome [5]

O=P(OC(CCl)CCl)(OC(CCl)CCl)OC(CCl)CCl
inactive: Potency [1] | outcome [8] | outcome [5]
active: Potency [7] 54.2 µM and 54.5 µM

CN(C)CCC(c1ccc(Cl)cc1)c1ccccn1 (stereo unspecified)
inactive: Potency [6] | Potency [2] | Potency [3] | Potency [4]

O=S1(=O)CC=CC1
inactive: Potency [1] | Potency [6] | Potency [2] | Potency [3] | Potency [4] | outcome [5]

Nc1ccccc1[N+](=O)[O-]
inactive: Potency [1] | Potency [6] | Potency [7] | outcome [8] | Potency [2] | Potency [3] | Potency [4] | outcome [5]

CCCCCCCCCCCCCCCO
inactive: Potency [1] | outcome [8] | Potency [2] | Potency [3] | Potency [4] | outcome [5]
69.1 µM (active) and inactive: Potency [7]

C#C[C@]1(O)CC[C@H]2[C@@H]3CCC4=CC(=O)CC[C@@H]4[C@H]3CC[C@@]21C
inactive: Potency [1] | Potency [10] | Potency [2] | Potency [3]
active: Potency [4] 28.4 µM and 19.6 µM

C[C@H]1C[C@@H]2[C@H]([C@@H](O)C[C@@]3(C)[C@H]2CC[C@]3(O)C(=O)CO)[C@@]2(C)C=CC(=O)C=C12
inactive: Potency [1] | Potency [6] | Potency [7] | outcome [8] | Potency [3] | Potency [4]

C[C@H]1C[C@H]2[C@@H]3CCC4=CC(=O)C=C[C@]4(C)[C@@]3(F)[C@@H](O)C[C@]2(C)[C@@]1(O)C(=O)CO
inactive: Potency [1] | Potency [9] | Potency [3] | Potency [4]
